Assay results taken from PubChem BioAssay AID1159580 (chemical genetic matrix, 2015).
In all, about 5,500 compounds went through this assay and about 2,000 (36%) were called active. About 18% were inconclusive and are not listed. No stated cut-off is given here; in the data, active means normalized growth mostly below about 0.91 (no sharp cut-off); inconclusive means no clear call, values can overlap the other calls; inactive means mostly above about 0.92. This is one part of the list.

Experiment: chemical genetic growth profiling, strain panel (AID 1159580);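 further: tested at 20 µM; growth read once vehicle control cultures reached saturation at 30 °C; 1 = growth at the plate median or of vehicle wells; lower values mean less growth of the strain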
Conditions: growth OD
[1] = S. cerevisiae deletion strains, locus YGR229C, strain SMI1, active compounds read low
[2] = S. cerevisiae deletion strains, locus YMR307W, strain GAS1, active compounds read low

Measured: normalized growth

COc1cc2c(c(OC)c1OC)-c1ccc(O)c(=O)cc1[C@@H](NC(C)=O)CC2
active: S. cerevisiae deletion strains, locus YDL035C, strain GPR1, active compounds read low 0.543 | S. cerevisiae deletion strains, locus YDL074C, strain BRE1, active compounds read low 0.515 | S. cerevisiae deletion strains, locus YDL101C, strain DUN1, active compounds read low 0.715 | S. cerevisiae deletion strains, locus YDL134C, strain PPH21, active compounds read low 0.87 | S. cerevisiae deletion strains, locus YDL185W, strain tfp1, active compounds read low 0.323 | S. cerevisiae deletion strains, locus YDR101C, strain arx1, active compounds read low 0.904 | S. cerevisiae deletion strains, locus YDR162C, strain NBP2, active compounds read low 0.382 | S. cerevisiae deletion strains, locus YEL061C, strain CIN8, active compounds read low 0.819 | S. cerevisiae deletion strains, locus YER167W, strain BCK2, active compounds read low 0.798 | S. cerevisiae deletion strains, locus YGL086W, strain mad1, active compounds read low 0.882 | S. cerevisiae deletion strains, locus YGL248W, strain PDE1, active compounds read low 0.744 | S. cerevisiae deletion strains, locus YGR078C, strain PAC10, active compounds read low 0.729 | [1] 0.247 | S. cerevisiae deletion strains, locus YHR030C, strain SLT2, active compounds read low 0.879 | S. cerevisiae deletion strains, locus YHR079C, strain IRE1 (second series), active compounds read low 0.851 | S. cerevisiae deletion strains, locus YHR129C, strain ARP1, active compounds read low 0.764 | S. cerevisiae deletion strains, locus YIL066C, strain RNR3, active compounds read low 0.543 | S. cerevisiae deletion strains, locus YIL073C, strain SPO22, active compounds read low 0.355 | S. cerevisiae deletion strains, locus YIL125W, strain kgd1, active compounds read low 0.881 | S. cerevisiae deletion strains, locus YJL095W, strain BCK1, active compounds read low 0.722 | S. cerevisiae deletion strains, locus YJL134W, strain LCB3, active compounds read low 0.913 | S. cerevisiae deletion strains, locus YJL187C, strain SWE1 (second series), active compounds read low 0.59 | S. cerevisiae deletion strains, locus YJR043C, strain POL32, active compounds read low 0.55 | S. cerevisiae deletion strains, locus YKL085W, strain MDH1 (second series), active compounds read low 0.91 | S. cerevisiae deletion strains, locus YKL085W, strain MDH1, active compounds read low 0.91 | S. cerevisiae deletion strains, locus YKL190W, strain CNB1, active compounds read low 0.593 | S. cerevisiae deletion strains, locus YKR001C, strain vps1, active compounds read low 0.889 | S. cerevisiae deletion strains, locus YLR039C, strain RIC1, active compounds read low 0.454 | S. cerevisiae deletion strains, locus YLR058C, strain SHM2, active compounds read low 0.691 | S. cerevisiae deletion strains, locus YLR268W, strain sec22, active compounds read low 0.852 | S. cerevisiae deletion strains, locus YLR330W, strain CHS5, active compounds read low 0.886 | S. cerevisiae deletion strains, locus YML016C, strain PPZ1, active compounds read low 0.829 | [2] 0.577 | S. cerevisiae deletion strains, locus YNL067W, strain RPL9B, active compounds read low 0.732 | S. cerevisiae deletion strains, locus YNL233W, strain BNI4, active compounds read low 0.81 | S. cerevisiae deletion strains, locus YNL271C, strain bni1, active compounds read low 0.843 | S. cerevisiae deletion strains, locus YNL298W, strain CLA4, active compounds read low 0.891 | S. cerevisiae deletion strains, locus YNL322C, strain KRE1, active compounds read low 0.639 | S. cerevisiae deletion strains, locus YOL006C, strain TOP1, active compounds read low 0.198 | S. cerevisiae deletion strains, locus YOR061W, strain CKA2, active compounds read low 0.753 | S. cerevisiae deletion strains, locus YOR069W, strain VPS5, active compounds read low 0.896 | S. cerevisiae deletion strains, locus YPL055C, strain LGE1, active compounds read low 0.436 | S. cerevisiae deletion strains, locus YPL241C, strain CIN2, active compounds read low 0.9 | S. cerevisiae deletion strains, strain wtn01, active compounds read low 0.881 | S. cerevisiae strains, strain wild type, active compounds read low 0.285
inactive: S. cerevisiae deletion strains, locus YBR021W, strain FUR4, active compounds read low 0.865 | S. cerevisiae deletion strains, locus YBR229C, strain ROT2, active compounds read low 0.962 | S. cerevisiae deletion strains, locus YCL029C, strain bik1, active compounds read low 0.982 | S. cerevisiae deletion strains, locus YDL192W, strain arf1, active compounds read low 0.978 | S. cerevisiae deletion strains, locus YDR318W, strain mcm21, active compounds read low 0.94 | S. cerevisiae deletion strains, locus YDR388W, active compounds read low 1 | S. cerevisiae deletion strains, locus YDR502C, strain sam2, active compounds read low 0.93 | S. cerevisiae deletion strains, locus YER110C, active compounds read low 1.03 | S. cerevisiae deletion strains, locus YER155C, strain BEM2, active compounds read low 0.98 | S. cerevisiae deletion strains, locus YGL078C, strain dbp3, active compounds read low 0.957 | S. cerevisiae deletion strains, locus YGR135W, strain pre9, active compounds read low 0.945 | S. cerevisiae deletion strains, locus YGR252W, strain gcn5, active compounds read low 0.879 | S. cerevisiae deletion strains, locus YHR094C, strain hxt1, active compounds read low 0.988 | S. cerevisiae deletion strains, locus YHR200W, strain rpn10, active compounds read low 0.977 | S. cerevisiae deletion strains, locus YIR030C, strain dcg1, active compounds read low 0.988 | S. cerevisiae deletion strains, locus YJL168C, strain set2, active compounds read low 1 | S. cerevisiae deletion strains, locus YKL009W, strain mrt4, active compounds read low 0.984 | S. cerevisiae deletion strains, locus YKL068W, active compounds read low 0.968 | S. cerevisiae deletion strains, locus YLR102C, strain apc9, active compounds read low 1.02 | S. cerevisiae deletion strains, locus YLR262C, strain YPT6, active compounds read low 0.72 | S. cerevisiae deletion strains, locus YLR342W, strain FKS1 (second series), active compounds read low 0.801 | S. cerevisiae deletion strains, locus YLR371W, strain rom2, active compounds read low 0.933 | S. cerevisiae deletion strains, locus YLR418C, strain cdc73, active compounds read low 0.841 | S. cerevisiae deletion strains, locus YML032C, strain rad52, active compounds read low 1 | S. cerevisiae deletion strains, locus YML124C, strain tub3, active compounds read low 1 | S. cerevisiae deletion strains, locus YMR078C, strain ctf18, active compounds read low 1.01 | S. cerevisiae deletion strains, locus YMR223W, strain ubp8, active compounds read low 0.938 | S. cerevisiae deletion strains, locus YNL250W, strain rad50, active compounds read low 0.968 | S. cerevisiae deletion strains, locus YNL307C, strain MCK1, active compounds read low 1.01 | S. cerevisiae deletion strains, locus YNR052C, strain pop2, active compounds read low 0.961 | S. cerevisiae deletion strains, locus YOL012C, strain htz1 0.984 | S. cerevisiae deletion strains, locus YOL147C, strain pex11, active compounds read low 1.01 | S. cerevisiae deletion strains, locus YOR136W, strain idh2, active compounds read low 0.988 | S. cerevisiae deletion strains, locus YOR144C, strain elg1, active compounds read low 0.97 | S. cerevisiae deletion strains, locus YOR184W, strain ser1, active compounds read low 1 | S. cerevisiae deletion strains, locus YOR316C, strain cot1, active compounds read low 1.02 | S. cerevisiae deletion strains, locus YPR119W, strain clb2, active compounds read low 1.03 | S. cerevisiae deletion strains, locus YPR141C, strain kar3, active compounds read low 0.997 | S. cerevisiae deletion strains, locus YPR163C, strain tif3, active compounds read low 1.01 | S. cerevisiae deletion strains, locus YPR167C, strain met16, active compounds read low 0.929

COc1cc2c(c(OC)c1OC)-c1ccc(OC)c(=O)cc1C(NC(C)=O)CC2 (stereo unspecified)
inactive: S. cerevisiae deletion strains, locus YAL040C, strain CLN3, active compounds read low 0.95 | S. cerevisiae deletion strains, locus YDR150W, strain NUM1, active compounds read low 1.03 | S. cerevisiae deletion strains, locus YDR363W, strain ESC2, active compounds read low 1 | S. cerevisiae deletion strains, locus YER002W, strain NOP16, active compounds read low 1.01 | [1] 1 | [2] 0.984 | S. cerevisiae deletion strains, locus YNL153C, strain GIM3, active compounds read low 1.06 | S. cerevisiae deletion strains, locus YNL175C, strain NOP13, active compounds read low 1.01 | S. cerevisiae deletion strains, locus YNL197C, strain WHI3, active compounds read low 1.01 | S. cerevisiae deletion strains, locus YNL224C, strain SQS1, active compounds read low 1 | S. cerevisiae deletion strains, locus YOR083W, strain WHI5 (second series), active compounds read low 1.02
